Screening data (PubChem BioAssay)
Tgondii IFNg: inhibitors of Toxoplasma gondii growth with IFN-gamma; Toxoplasma gondii growth in IFN-gamma-treated host cells; active compounds read low; activity change, negative = inhibition, % (concentration not given with the values); 69,000 tested, 3.8% active; AID 1259416; in the data active = activity change below about -70%, passing the limit was not always enough;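 note: host cells are HeLa cells infected with Toxoplasma gondii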
Of the large screens only hits and unclear results are named; the others gave an inactive call; ! = a repeat was not active. The sample as a whole holds a higher share of hits than the screen did.

CC(CC(=O)Nc1nc(C(C)(C)C)cs1)n1cncn1 (stereo not given)	none
Cc1cc(NCc2cnc3c(C)cccn23)nc(-c2cccnc2)n1	none
Cc1ccc2nc(C)c(C(=O)N3CCCN(c4ccncc4C)CC3)n2c1	none
CN1C2CCN(Cc3ccsc3)CC2C[C@H]1Cn1cncn1 (stereo not given in full)	none
Cc1oc(-c2ccc(C(=O)N3CCCCCC3)cc2)nc1CN1CCc2ccccc21	Tgondii IFNg -101
CC(=O)Nc1nonc1-c1ccccc1	none
Cc1cc(=O)n(CC(=O)NCCN2C(=O)CSC2=O)c2ccccc12	none
COc1ccccc1NC(=O)c1ccc2nsnc2c1	none
C=CCN1CCN(C)C2(CCN(C(=O)c3cnc[nH]3)CC2)C1=O	none
CC1C(c2ccccc2)N(C)C(c2ccccc2)CC1(O)Cc1ccccc1 (stereo not given)	Tgondii IFNg -85
CS(=O)(=O)c1ccc(C(=O)Nc2ccccc2Cl)cc1	none
CCN1C(=O)CCc2cc(NC(=O)c3ccc4c(c3)OCO4)ccc21	Tgondii IFNg -86.7
CC(Cc1ccncc1)NC(=O)c1cc(Cn2cnc3ccccc32)[nH]n1 (stereo not given)	none
CN1CCN(c2cc(C(F)(F)F)ccn2)CC1C(=O)O (stereo not given)	none
CCN(CC)CCOC(=O)C(c1ccccc1)c1ccccc1	none
CC(C)(C)OC(=O)NCCC(=O)Oc1ccc2ccc(=O)oc2c1	none
O=C(c1ccc2nc(NC(=O)C34CC5CC(CC(C5)C3)C4)sc2c1)N1CCCCC1	Tgondii IFNg -85
Cc1snnc1C(=O)Oc1ccccc1-c1nnco1	none
CCCCCN=c1ccn(Cc2ccccc2)c2ccccc12	none
Clc1ccc(C(Cn2ccnc2)OCc2ccc(Sc3ccccc3)cc2)c(Cl)c1 (stereo not given)	Tgondii IFNg -78.2
COc1cccc(-c2cn(CC[C@@H]3CC[C@@H](NS(=O)(=O)c4ccccc4Cl)[C@H](CO)O3)nn2)c1	none
Cc1oc(-c2ccc(NC(=O)COc3ccccc3)cc2)nc1Cn1cccn1	none
COc1ccccc1C(=O)Nc1cccc(-n2cnnc2)c1	none
CC1CCN(C(=O)c2nc(-c3cccc(F)c3)n3c2CCCCC3)CC1	none
O=C1c2ccccc2S(=O)(=O)N1CCS(=O)(=O)c1ccc(Cl)cc1Cl	none
CC(Cc1cccc(C(F)(F)F)c1)NCCOC(=O)c1ccccc1 (stereo not given)	none
c1ccc(-n2ncc3c(NC4CCCCCCCCCCC4)ncnc32)cc1	none
O=C(NCCCN1CCCCCC1)C(c1ccccc1)C1CCCCC1 (stereo not given)	none
OC(CNCCNc1ncccc1C(F)(F)F)Cn1ccc2ccccc21 (stereo not given)	Tgondii IFNg -82.2
Cc1ccc(S(=O)(=O)N2C[C@H]3[C@@H](c4ccccc42)[C@@H](CO)N3Cc2cccnc2)cc1	none
Cc1cc(C(=O)Nc2ccc(S(N)(=O)=O)cc2)no1	Tgondii IFNg -87
O=C(NCc1sccc1COc1ccc(Cl)cc1)Nc1cccc(C(F)(F)F)c1	none
CC1=C(C(=O)Nc2ccc(Cl)c(Cl)c2)C2(CCN(Cc3ccccc3)CC2)OC1=O	Tgondii IFNg -93
Cc1nc(N2CCOCC2)sc1C(=O)NCC(C)(C)N1CCCCC1	none
O=C(Nc1ccc(-c2nc(-c3ccccc3)co2)cc1)c1cccs1	none
CCN(CC)CCOC(=O)C(c1ccccc1)C1CCCCC1 (stereo not given)	Tgondii IFNg -77!
COc1cc(Nc2ccnc3cc(Cl)ccc23)c(C(=O)O)cc1OC	none
CCC1=N[C@@]2(CC[C@@H]3CN(c4ncccn4)C[C@H]32)C(=O)N1CCOC	none
CCCNC(=O)N1CC2(CCN(S(=O)(=O)CC)CC2)c2c([nH]c3cc(OC)ccc23)[C@H]1CO	none
C[C@@H]1CN([C@@H](C)CO)C(=O)Cc2cc(NS(=O)(=O)c3ccc(Cl)cc3)ccc2O[C@H]1CN(C)C(=O)Nc1ccc(C(F)(F)F)cc1	none
COc1ccc(-c2nnc(-c3nc(NCc4ccccc4C)c4ccccc4n3)o2)cc1	none
CC(C)(C)c1ccc(C(=O)Nc2ccc3oc(-c4ccccc4)nc3c2)cc1	Tgondii IFNg -84
OC(CCCN1CCC(O)(c2ccc(Cl)cc2)CC1)c1ccc(F)cc1 (stereo not given)	none
COc1ccc(Nc2nc(-c3nnc(-c4cccc(C)c4)o3)nc3ccccc23)cc1OC	none
CCS(=O)(=O)N1CC2(CN(C(=O)NC(C)C)[C@@H](CO)c3c2c2ccc(OC)cc2n3C)C1	none
CCN(C)C(=O)Oc1cccc([C@H](C)N(C)C)c1	none
CCN1C(=O)N(Cc2cccc(OC)c2)C(=O)C12CCN(CC(c1ccccc1)c1ccccc1)CC2	none
O=C(Nc1cnn(-c2ncncc2N2CCCCC2)c1)C1CCCCC1	Tgondii IFNg -79.7
c1ccc(Cc2n[nH]c(Cn3c(C4CC4)nc4ccccc43)n2)cc1	none
Fc1ccc(CSc2nc(Nc3ccc(F)cc3)c3ccccc3n2)cc1	none
O=S(=O)(c1ccccc1)N1CCN(CC(O)COc2ccc3ccccc3c2)CC1 (stereo not given)	Tgondii IFNg -83
CN1C(=O)c2cc(NC(=O)c3cnccn3)ccc2OC[C@@H]2O[C@H](CC(=O)NCC3CCCCC3)CC[C@@H]21	none
Cc1cc(C(=O)NCCc2c[nH]c3ccccc23)c2c(=O)n(C)c(=O)n(C)c2n1	none
Cc1ccc(NC(=O)C(=O)NCCc2csc(-c3ccc(F)cc3)n2)cc1	none
COC(=O)C[C@H]1CC[C@@H]2[C@@H](COc3ccc(NC(=O)Nc4cccc(C#N)c4)cc3C(=O)N2C)O1	Tgondii IFNg -79
COc1ccc(-c2cc(C(F)(F)F)nn2-c2nc(-c3ccc(C)cc3)cs2)cc1	none
CCOC(=O)Nc1cc2c(C)cc(=O)oc2cc1C	none
Cc1cnc(C(=O)N2CC[C@@H](c3sccc3C)[C@H](O)C2)cn1	none
CC(=O)Nc1ccc(C)c(NC(=S)Nc2ccc(Cl)c(Cl)c2)c1	none
Cc1nc(N2CCCC2)nc2c1CCN(c1ncccn1)CC2	none
FC(F)(F)c1ccnc(NCCNc2ncccc2C(F)(F)F)n1	none
CC(C)c1nc(-c2cc(C(=O)N3CCC(N(C)C)C3)c3ccccn23)cs1 (stereo not given)	none
COc1cc(OC)cc(C(=O)NCCc2sc(-c3ccc(Cl)cc3)nc2C)c1	none
CCN1CCOC(CCNS(=O)(=O)c2cnn(CC)c2)C1 (stereo not given)	none
COc1ccc(Cn2nnnc2C(c2ccc3ncccc3c2)N2CCSCC2)cc1 (stereo not given)	none
CCOC(=O)N1CCC(Nc2c(C(=O)OC)c(=O)[nH]c3c(Cl)cccc23)CC1	none
CCC(C(=O)NCCc1cc(=O)[nH]c(C)n1)n1cc(C(C)=O)c2ccccc21 (stereo not given)	none
CC[C@H]1CC=CC[C@H](C)Oc2ccccc2C(=O)N(C)[C@@H](C)C(=O)N1 (mixture of isomers)	none
